Measured values from PubChem BioAssay.
Results filed as inconclusive are left out. The source made the active and inactive calls.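 The calls were made as follows, unless noted: active = normalized viability below 100% at a tested concentration; inactive = the rest.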

Experiments:
[1] = growth inhibition of DIPG glioma cells, dose response, cell-based, SU-DIPG-XIII, MIPE4.0, CellTiter-Glo, qHTS (AID 1347061; cut-off not given, nearly all actives have AC50 up to about 37 µM;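 also: cells exposed to compound for 48 hours before readout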); settings: SU-DIPG-XIII viability, CellTiter-Glo ATP luminescence
[2] = growth inhibition of DIPG glioma cells, dose response, cell-based, JHH-DIPG-1, MIPE4.0, CellTiter-Glo, qHTS (AID 1347062; cut-off not given, nearly all actives have AC50 up to about 27 µM;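 as to AC50: cells exposed to compound for two days before readout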); settings: JHH-DIPG-1 viability, CellTiter-Glo ATP luminescence
[3] = viability loss in pontine glioma line – cell-based, SU-DIPG-XXV, MIPE5.0, CellTiter-Glo, qHTS, dose response (AID 1347065; cut-off not given, nearly all actives have AC50 up to about 26 µM;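 also: cells exposed to compound for 48 hours before ATP readout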); settings: CellTiter-Glo ATP luminescence
[4] = SU-DIPG-VI glioma cell viability, MIPE4.0 library, CellTiter-Glo luminescence, qHTS (AID 1347066; cut-off not given, nearly all actives have AC50 up to about 30 µM;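 also: cells exposed to compound for 48 hours before readout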); settings: CellTiter-Glo ATP luminescence
[5] = SU-DIPG-XXV glioma cell viability, MIPE5.0 library, qHTS (AID 1347068; cut-off not given, nearly all actives have IC50 up to about 30 µM;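 as to IC50: cells exposed to compound for 48 hours before viability readout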)
[6] = JHH-DIPG-1 glioma cell viability, MIPE5.0 library, CellTiter-Glo luminescence, qHTS (AID 1347067; cut-off not given, nearly all actives have AC50 up to about 26 µM;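 also: cells exposed to compound for 48 hours before readout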); settings: JHH-DIPG-1 glioma viability, CellTiter-Glo ATP luminescence
[7] = modifiers of HSF1 nuclear foci, imaging, Selleck Cancer Library (AID 1347162; in the data active = plate-normalised HSF1 focus index below about 0.46); settings: human cells, at 10 µM; SSMD: measured here: HSF1 foci SSMD mean; cell count: measured here: cell number; plate-normalised HSF1 focus index: stronger effect = lower value
[8] = sensitizers of A549 cells to miR-34 induction, primary screen, imaging, A549 dox-inducible miR-34, nuclei and caspase counts (AID 1347080;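 active = compounds whose cell count with miR-34 switched on is under 0.7 times the count with it off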); settings: A549 miR-34 inducible, Hoechst nuclei count, 48 h
[9] = survival rescue of mitochondrial mutant cells in low glucose, primary screen, MELAS cybrids, Rieske KO mouse fibroblasts, CellTiter-Glo (AID 1508586;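 active = mean z-score across replicates of 1.96 or higher in either the MELAS or the Rieske mutant cell line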;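 also: z relative to plate mean and SD of compound and empty wells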)
[10] = ovarian cancer cell viability with rucaparib, profiling panel, oncology-focused library, rucaparib conditional (AID 1508598); settings: patient-derived ovarian cancer cells, CellTiter-Glo viability, 144 h, stronger effect = lower value
[11] = stronger effect = lower value, cell number ratio, induced over uninduced
[12] = measured here: relative caspase fold change +Dox/-Dox
[13] = measured here: total cells with miR-34 induction, stronger effect = lower value
[14] = measured here: total cells without miR-34 induction
[15] = MELAS cybrid survival, CellTiter-Glo 48 h, stronger effect = higher value
[16] = Rieske KO mouse fibroblast survival, CellTiter-Glo 72 h
[17] = at 0.000305 µM, OCI-C5x cells, with rucaparib 10 µM, 100% = cells with rucaparib alone
[18] = at 0.000305 µM, OCI-C5x cells, without rucaparib
[19] = at 0.000305 µM, OCI-P5x cells, with rucaparib 20 µM, 100% = cells with rucaparib alone
[20] = at 0.000305 µM, OCI-P5x cells, without rucaparib
[21] = at 0.00122 µM, OCI-C5x cells, with rucaparib 10 µM, 100% = cells with rucaparib alone
[22] = at 0.00122 µM, OCI-C5x cells, without rucaparib
[23] = at 0.00122 µM, OCI-P5x cells, with rucaparib 20 µM, 100% = cells with rucaparib alone
[24] = at 0.00122 µM, OCI-P5x cells, without rucaparib
[25] = at 0.00488 µM, OCI-C5x cells, with rucaparib 10 µM, 100% = cells with rucaparib alone
[26] = at 0.00488 µM, OCI-C5x cells, without rucaparib
[27] = at 0.00488 µM, OCI-P5x cells, with rucaparib 20 µM, 100% = cells with rucaparib alone
[28] = at 0.00488 µM, OCI-P5x cells, without rucaparib
[29] = at 0.0195 µM, OCI-C5x cells, with rucaparib 10 µM, 100% = cells with rucaparib alone
[30] = at 0.0195 µM, OCI-C5x cells, without rucaparib
[31] = at 0.0195 µM, OCI-P5x cells, with rucaparib 20 µM, 100% = cells with rucaparib alone
[32] = at 0.0195 µM, OCI-P5x cells, without rucaparib
[33] = at 0.0781 µM, OCI-C5x cells, with rucaparib 10 µM, 100% = cells with rucaparib alone
[34] = at 0.0781 µM, OCI-C5x cells, without rucaparib
[35] = at 0.0781 µM, OCI-P5x cells, with rucaparib 20 µM, 100% = cells with rucaparib alone
[36] = at 0.0781 µM, OCI-P5x cells, without rucaparib
[37] = at 0.313 µM, OCI-C5x cells, with rucaparib 10 µM, 100% = cells with rucaparib alone
[38] = at 0.313 µM, OCI-C5x cells, without rucaparib
[39] = at 0.313 µM, OCI-P5x cells, with rucaparib 20 µM, 100% = cells with rucaparib alone
[40] = at 0.313 µM, OCI-P5x cells, without rucaparib
[41] = at 1.25 µM, OCI-C5x cells, with rucaparib 10 µM, 100% = cells with rucaparib alone
[42] = at 1.25 µM, OCI-C5x cells, without rucaparib
[43] = at 1.25 µM, OCI-P5x cells, with rucaparib 20 µM, 100% = cells with rucaparib alone
[44] = at 1.25 µM, OCI-P5x cells, without rucaparib
[45] = at 5 µM, OCI-C5x cells, with rucaparib 10 µM, 100% = cells with rucaparib alone
[46] = at 5 µM, OCI-C5x cells, without rucaparib
[47] = at 5 µM, OCI-P5x cells, with rucaparib 20 µM, 100% = cells with rucaparib alone
[48] = at 5 µM, OCI-P5x cells, without rucaparib

O=C(NCc1ccccc1)[C@H](Cc1ccccc1)NC(=O)[C@H]1O[C@@H]1C(=O)NCCc1ccc(O)cc1
active: IC50 [5] 18.6 µM
inactive: outcome [1] | outcome [2] | outcome [3] | outcome [4]

CCCCn1c(=O)n(Cc2ccccc2F)c(=O)c2[nH]c(Cc3ccc(NC(C)=O)cc3)nc21
inactive: outcome [1] | outcome [2] | outcome [4] | outcome [6] | outcome [5] | plate-normalised HSF1 focus index [7] 1.24
6960: cell count [7]
3.98: SSMD [7]

Cn1cc(-c2ccc3nnc(C(F)(F)c4ccc5ncccc5c4)n3n2)cn1
active: viability [10, 18] 90.8% | viability [10, 20] 89.6% | viability [10, 24] 98.1% | viability [10, 32] 98.3% | viability [10, 40] 95.6% | viability [10, 47] 97%
inactive: outcome [1] | outcome [2] | outcome [3] | outcome [6] | outcome [5] | fold change [8, 11] 0.861 | plate-normalised HSF1 focus index [7] 1.14 | z-score [9, 15] -0.414 | viability [10, 17] 113% | viability [10, 19] 102% | viability [10, 21] 123% | viability [10, 22] 106% | viability [10, 23] 104% | viability [10, 25] 118% | viability [10, 26] 109% | viability [10, 27] 107% | viability [10, 28] 101% | viability [10, 29] 116% | viability [10, 30] 114% | viability [10, 31] 106% | viability [10, 33] 110% | viability [10, 34] 110% | viability [10, 35] 104% | viability [10, 36] 102% | viability [10, 37] 120% | viability [10, 38] 112% | viability [10, 39] 105% | viability [10, 41] 133% | viability [10, 42] 123% | viability [10, 43] 107% | viability [10, 44] 104% | viability [10, 45] 130% | viability [10, 46] 137% | viability [10, 48] 104%
0.567: z-score [9, 16]
0.881: fold change [8, 12]
6920: cell count [7]
8080: cell count [8, 14]
6960: cell count [8, 13]
2.73: SSMD [7]

CCCCCN(CCC12CC3CC(CC(C3)C1)C2)C(=O)NCCCc1ccncc1
active: AC50 [3] 20.9 µM | AC50 [4] 20.9 µM
inactive: outcome [1] | outcome [2] | outcome [5]

NC(=O)c1noc([C@H](CCCC2CCCCC2)CC(=O)NO)n1
inactive: outcome [1] | outcome [4] | outcome [6] | outcome [5]
active: AC50 [2] 23.5 µM

Cc1cc(C(C)Nc2ccccc2)c2nc(N3CCOCC3)cc(=O)n2c1 (stereo not given)
6510: cell count [8, 14]
1.05: fold change [8, 12]
5530: cell count [8, 13]
1.51: z-score [9, 16]
inactive: outcome [1] | outcome [2] | outcome [4] | outcome [6] | outcome [5] | fold change [8, 11] 0.85 | z-score [9, 15] -0.0991

COc1cc(N2CCN(C)CC2)ccc1Nc1nc(N)c(C(=O)c2c(Cl)cccc2Cl)s1
inactive: outcome [1] | outcome [2] | outcome [4]

COc1cc(OC2CCN(C)CC2)ccc1Nc1ncc2c(n1)n(C1CCCC1)c(=O)n2C
1.43: SSMD [7]
active: AC50 [1] 16.6 µM | AC50 [2] 18.7 µM | AC50 [3] 13.2 µM | AC50 [6] 14.8 µM | IC50 [5] 16.6 µM | viability [10, 32] 94% | viability [10, 33] 96.6% | viability [10, 41] 48.8% | viability [10, 44] 64.7% | viability [10, 45] 46.3% | viability [10, 47] 76.9% | viability [10, 48] 28.1%
0.614: z-score [9, 16]
5490: cell count [8, 14]
0.864: fold change [8, 12]
5400: cell count [8, 13]
7430: cell count [7]
inactive: fold change [8, 11] 0.984 | plate-normalised HSF1 focus index [7] 1.05 | z-score [9, 15] -0.255 | viability [10, 17] 107% | viability [10, 18] 133% | viability [10, 19] 116% | viability [10, 20] 112% | viability [10, 21] 107% | viability [10, 22] 125% | viability [10, 23] 117% | viability [10, 24] 115% | viability [10, 25] 107% | viability [10, 26] 120% | viability [10, 27] 110% | viability [10, 28] 108% | viability [10, 29] 105% | viability [10, 30] 113% | viability [10, 31] 112% | viability [10, 34] 120% | viability [10, 35] 118% | viability [10, 36] 110% | viability [10, 37] 101% | viability [10, 38] 124% | viability [10, 39] 122% | viability [10, 40] 111% | viability [10, 42] 115% | viability [10, 43] 106% | viability [10, 46] 115%

Cc1csc(-c2nnc(Nc3ccc(Oc4ncccc4-c4ccnc(N)n4)cc3)c3ccccc23)c1
7110: cell count [7]
inactive: outcome [1] | outcome [2] | outcome [4] | outcome [6] | fold change [8, 11] 1.11 | plate-normalised HSF1 focus index [7] 1.31 | z-score [9, 15] -0.373 | viability [10, 17] 113% | viability [10, 18] 116% | viability [10, 19] 111% | viability [10, 21] 109% | viability [10, 22] 107% | viability [10, 23] 108% | viability [10, 25] 103% | viability [10, 27] 113% | viability [10, 38] 105% | viability [10, 41] 102% | viability [10, 45] 119% | viability [10, 46] 133%
2920: cell count [8, 14]
8.74: SSMD [7]
1.23: z-score [9, 16]
active: AC50 [3] 0.00417 µM | viability [10, 20] 94.9% | viability [10, 24] 98.2% | viability [10, 26] 92.7% | viability [10, 28] 93.3% | viability [10, 29] 78.2% | viability [10, 30] 88.5% | viability [10, 31] 93% | viability [10, 32] 70.3% | viability [10, 33] 82.2% | viability [10, 34] 99.2% | viability [10, 35] 92.9% | viability [10, 36] 66.6% | viability [10, 37] 79.9% | viability [10, 39] 94.9% | viability [10, 40] 67.8% | viability [10, 42] 95.4% | viability [10, 43] 91% | viability [10, 44] 64.7% | viability [10, 47] 58.5% | viability [10, 48] 54.4%
3250: cell count [8, 13]
0.556: fold change [8, 12]
